According to PubChem BioAssay AID1159580 (chemical genetic matrix, 2015):
In all, about 5,500 compounds went through this assay and about 2,000 (36%) were called active. Inconclusive results (about 18%) are left out. Rule as the data show it: active = normalized growth mostly below about 0.91 (no sharp cut-off); inconclusive = no clear call, values can overlap the other calls; inactive = mostly above about 0.92. The list shows a part of the results.

Experiment: chemical genetic growth profiling, strain panel (AID 1159580);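 also: tested at 20 µM; growth read once vehicle control cultures reached saturation at 30 °C; 1 = growth at the plate median or of vehicle wells; lower values mean less growth of the strain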
Conditions: S. cerevisiae deletion strains, growth OD
[1] = locus YGR078C, strain PAC10, active compounds read low
[2] = locus YMR263W, strain SAP30, active compounds read low
[3] = locus YNL128W, strain TEP1, active compounds read low
[4] = locus YPL055C, strain LGE1, active compounds read low
[5] = locus YPL241C, strain CIN2, active compounds read low

Measured: normalized growth

N#CC(C#N)=CNc1cccc(N)n1
inactive: locus YAL013W, strain DEP1, active compounds read low 0.995 | locus YBR229C, strain ROT2, active compounds read low 1.01 | locus YCL061C, strain MRC1, active compounds read low 1.04 | locus YDL101C, strain DUN1, active compounds read low 1.05 | locus YDL134C, strain PPH21, active compounds read low 1.01 | locus YDR150W, strain NUM1, active compounds read low 1.07 | locus YEL061C, strain CIN8, active compounds read low 1 | [1] 1.02 | locus YGR229C, strain SMI1, active compounds read low 1.02 | locus YHR030C, strain SLT2, active compounds read low 1.05 | locus YHR087W, strain rtc3, active compounds read low 0.968 | locus YJR043C, strain POL32, active compounds read low 1.03 | locus YJR075W, strain HOC1, active compounds read low 1.05 | locus YLR039C, strain RIC1, active compounds read low 1.05 | locus YLR058C, strain SHM2 (second series), active compounds read low 0.992 | locus YLR085C, strain ARP6, active compounds read low 1.03 | locus YLR262C, strain YPT6, active compounds read low 1 | locus YML094W, strain GIM5, active compounds read low 0.991 | locus YMR219W, strain ESC1, active compounds read low 1 | [2] 1.05 | [3] 1 | locus YNL153C, strain GIM3, active compounds read low 1.02 | locus YNL298W, strain CLA4 (second series), active compounds read low 1.01 | locus YNL322C, strain KRE1, active compounds read low 1.01 | locus YNR030W, strain Alg12, active compounds read low 1 | [4] 0.996 | [5] 1 | locus YPR135W, strain CTF4, active compounds read low 1.07

CC(N)C1CCC(C(=O)Nc2ccncc2)CC1 (configuration not stated)
inactive: locus YAL040C, strain CLN3, active compounds read low 0.989 | locus YCL061C, strain MRC1 (second series), active compounds read low 1 | locus YDR363W, strain ESC2, active compounds read low 0.985 | locus YER002W, strain NOP16, active compounds read low 0.987 | [1] 1.02 | [2] 1 | locus YMR307W, strain GAS1, active compounds read low 1.02 | [3] 1.01 | locus YNL175C, strain NOP13, active compounds read low 0.992 | locus YNL197C, strain WHI3, active compounds read low 0.99 | locus YNL224C, strain SQS1, active compounds read low 0.993 | locus YOR083W, strain WHI5 (second series), active compounds read low 1.05 | [4] 0.987 | [5] 0.996
